{"source": "the supplement of paper PMC8975748", "note": "Structures can show the parent of a compound that is named as a salt."}
{"system": "Saccharomyces cerevisiae BY4741 SeMeCo community", "test": "z-score of prototroph abundance vs DMSO median; higher = larger share of this subpopulation than in DMSO controls", "details": "10 µM; 24 h; SM minimal medium; subpopulation (auxotrophy): Prototroph", "experimental": "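Fluorescent four-plasmid SeMeCo (self-establishing metabolically cooperating S. cerevisiae BY4741 community; plasmids pH-mRuby2, pL-mWasabi, pU-eCFP, pM-TagRFP657) was grown 24 h in minimal SM medium with each Selleck FDA-approved drug at 10 µM in 384-well plates. Cells were fixed and imaged by high-content confocal microscopy. For each auxotrophic subpopulation (and the prototroph), a z-score gives the deviation from the DMSO vehicle-control population median.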"}
{"molecule": "CC(C)(O)C(Cl)(Cl)Cl", "note": "[Chlorobutanol]", "z-score of prototroph abundance": -0.27}
{"molecule": "CN(C)C(=O)Oc1ccc[n+](C)c1", "note": "[Pyridostigmine Bromide]", "z-score of prototroph abundance": -0.27}
{"molecule": "NCCc1c[nH]c2ccc(O)cc12", "note": "[Serotonin HCl]", "z-score of prototroph abundance": 0.67}
{"molecule": "C[C@@H]1CC[C@H]2[C@@H](C)C(=O)O[C@@H]3O[C@@]4(C)CC[C@@H]1[C@]32OO4", "note": "[Artemisinin]", "z-score of prototroph abundance": 1.7}
{"molecule": "CN1[C@@H]2C[C@@H](OC(=O)[C@H](CO)c3ccccc3)C[C@H]1[C@@H]1O[C@@H]12", "note": "[Scopolamine HBr trihydrate]", "z-score of prototroph abundance": 0.7}
{"molecule": "CNC1CC(N)C(O)C(OC2OC(CO)C(O)C3OC4(OC(C(N)CO)C(O)C(O)C4O)OC23)C1O", "note": "(centres undefined) [Hygromycin B]", "z-score of prototroph abundance": 0.64}
{"molecule": "C[N+]12CCC(CC1)C(OC(=O)C(O)(c1ccccc1)c1ccccc1)C2", "note": "(centres undefined) [Clidinium Bromide]", "z-score of prototroph abundance": 0.13}
{"molecule": "CCCN1C[C@H](CSC)C[C@@H]2c3cccc4[nH]cc(c34)C[C@H]21", "note": "[Pergolide Mesylate]", "z-score of prototroph abundance": 0.88}
{"molecule": "CN(C)[C@@H]1C(=O)C(C(N)=O)=C(O)[C@@]2(O)C(=O)C3=C(O)c4c(O)cccc4[C@@](C)(O)[C@H]3C[C@@H]12", "note": "[Tetracycline HCl]", "z-score of prototroph abundance": -0.24}
{"molecule": "COc1ccc2c3c([nH]c2c1)C(C)=NCC3", "note": "[Harmaline]", "z-score of prototroph abundance": 3.47}
{"molecule": "CN(C)C(=O)Oc1cccc([N+](C)(C)C)c1", "note": "[Neostigmine Bromide]", "z-score of prototroph abundance": 0.27}
{"molecule": "COc1ccc(C(CN(C)C)C2(O)CCCCC2)cc1", "note": "(centres undefined) [Venlafaxine HCl]", "z-score of prototroph abundance": 0}
{"molecule": "CC(NC(C)(C)C)C(=O)c1cccc(Cl)c1", "note": "(centres undefined) [Amfebutamone (Bupropion) HCl]", "z-score of prototroph abundance": 0.49}
{"molecule": "CC[C@@H](C(N)=O)N1CCCC1=O", "note": "[Levetiracetam]", "z-score of prototroph abundance": 0.59}
{"molecule": "CN1C(=O)COc2c(C(=O)NC3CN4CCC3CC4)cc(Cl)cc21", "note": "(centres undefined) [Azasetron HCl]", "z-score of prototroph abundance": 0.42}
{"molecule": "CCN(C)C(=O)Oc1cccc([C@H](C)N(C)C)c1", "note": "[Rivastigmine Tartrate]", "z-score of prototroph abundance": 0.28}
{"molecule": "O=c1cccc2n1C[C@@H]1CNC[C@H]2C1", "note": "[Cytisine]", "z-score of prototroph abundance": 0.46}
{"molecule": "CCN(CC)CCOC(=O)C(O)(c1ccccc1)c1ccccc1", "note": "[Benactyzine hydrochloride]", "z-score of prototroph abundance": -0.56}
{"molecule": "COC(=O)C1=CCCN(C)C1", "note": "[Arecoline HBr]", "z-score of prototroph abundance": -0.55}
{"molecule": "CC[C@H]1CN2CC[C@]3(C(=O)Nc4ccccc43)[C@@H]2C[C@@H]1/C(=C\\OC)C(=O)OC", "note": "[Rhynchophylline]", "z-score of prototroph abundance": -0.9}
{"molecule": "CC(=O)OCC1=C(C(=O)O)N2C(=O)C(N)C2SC1", "note": "(centres undefined) [7-Aminocephalosporanic acid]", "z-score of prototroph abundance": 0.2}
{"molecule": "COc1ccc(C(CN(C)C)C2(O)CCCCC2)cc1", "note": "(centres undefined) [Venlafaxine]", "z-score of prototroph abundance": 0.19}
{"molecule": "C[CH2][Hg][S]c1ccccc1C(=O)[O-].[Na+]", "note": "[Thimerosal]", "z-score of prototroph abundance": -17.3}
{"molecule": "C[C@@H]1O[C@@H](O[C@H]2C[C@@H](O)[C@]3(CO)[C@H]4[C@H](O)C[C@]5(C)[C@@H](C6=CC(=O)OC6)CC[C@]5(O)[C@@H]4CC[C@]3(O)C2)[C@H](O)[C@H](O)[C@H]1O", "note": "[Ouabain]", "z-score of prototroph abundance": 0.81}
{"molecule": "CN1[C@@H]2CC[C@H]1C[C@@H](OC(=O)C(CO)c1ccccc1)C2", "note": "(some centres undefined) [Atropine sulfate monohydrate]", "z-score of prototroph abundance": 0.64}
{"molecule": "C[N+](C)(C)CCCCCCCCCC[N+](C)(C)C", "note": "[Decamethonium Bromide]", "z-score of prototroph abundance": 0.58}
{"molecule": "Cc1cc(O)ccc1Cl", "note": "[Chlorocresol]", "z-score of prototroph abundance": 0.71}
{"molecule": "CCCCCCCCCCCCCCCC[n+]1ccccc1", "note": "[Cetylpyridinium Chloride]", "z-score of prototroph abundance": -12.7}
{"molecule": "Oc1cccc2cccnc12", "note": "[8-Hydroxyquinoline]", "z-score of prototroph abundance": 0.32}
{"molecule": "C=C(C)[C@H]1Cc2c(ccc3c2O[C@@H]2COc4cc(OC)c(OC)cc4[C@@H]2C3=O)O1", "note": "[Rotenone (Barbasco)]", "z-score of prototroph abundance": -0.73}
{"molecule": "COc1cc2c(cc1OC)C1CC(=O)C(CC(C)C)CN1CC2", "note": "(centres undefined) [Tetrabenazine (Xenazine)]", "z-score of prototroph abundance": 0.02}
{"molecule": "CCC1=C[C@H]2CN3CCc4c([nH]c5ccccc45)[C@](C(=O)OC)(C2)[C@H]13", "note": "[Catharanthine]", "z-score of prototroph abundance": 0.37}
{"molecule": "C[N+]1(C)[C@@H]2C[C@@H](OC(=O)[C@H](CO)c3ccccc3)C[C@H]1[C@@H]1O[C@@H]12", "note": "[Methscopolamine]", "z-score of prototroph abundance": -0.68}
{"molecule": "O=[N+]([O-])C(Br)(CO)CO", "note": "[Bronopol]", "z-score of prototroph abundance": -0.24}
